Experimental findings from PubChem BioAssay AID1745847 (National Center for Advancing Translational Sciences (NCATS), 2022) are described below.

Hit rate of the full screen: of about 2,100 compounds, about 670 (32%) were called active. Not shown: some 50% with an inconclusive outcome. The list shows a part of the results. Values without a mark were called inactive. Calls come from the whole dose curve; as a rule, active = well fitted inhibition curve with a large enough effect; inconclusive = small, poorly fitted or top-dose-only effect; inactive = no such curve, though single readings can be large or run the other way.
% is set by controls: 0 for no effect and ±100 for the full control effect; potency is the fitted concentration of half-maximal effect.

The nature of the assay: CMV-Luciferase Counterscreen for Inhibitors of ATXN expression. Note: nearly all actives have a fitted effect of over 55% in size. Particulars: HEK-293 CMV-luciferase reporter, luminescence, 24 h; series mostly up to 57.5 µM. A general note: Counterscreens check selectivity or assay interference.
Turning to `Cc1ccc(S(=O)(=O)Nc2ccc(O)c3cccnc23)cc1`, the Potency is 28.2 µM (active).
On to `Cc1nc2ccc(NC(=O)c3ccc(S(=O)(=O)N(C)c4ccccc4)cc3)cc2s1`, for which the Potency is 3.98 µM (active).
Turning to `CCCCC(=O)NC(c1ccc(N(CC)CC)cc1)c1ccc2cccnc2c1O` (stereo not given), the Potency is 0.282 µM (active).
Regarding `C=CCn1cnc2c(c1=O)c1nc3ccccc3nc1n2/N=C/c1cc(OC)c(OC)c(OC)c1`, the Potency entry is “inactive”.
With `CC(=O)N/N=C/c1cc(C(C)(C)C)cc(/C=N/NC(C)=O)c1O`, the Potency is 3.16 µM (active).
Turning to `CCn1cc(C(=O)NCc2ccccc2)c(=O)c2cc(F)c(N3CCN(C(=O)c4ccco4)CC3)cc21`, the Potency is 25.1 µM (active).
Turning to `CC(C)(C)c1ccc(NC(=O)N2CCCN(c3c(Cl)cncc3Cl)CC2)cc1`, the Potency entry was “inactive”.
With `Cc1c(N=C2N=C(NC(=O)Nc3ccc(Cl)cc3)c3ccccc32)c(=O)n(-c2ccccc2)n1C`, the Potency entry is “inactive”.
As to `Cc1cc(Br)c(OCc2ccc(C(=O)N/N=C3\CC4CC=CC34)cc2)c(Br)c1` (stereo not given), the Potency is 28.2 µM (active).
As for `CCN(CC)c1ccc(/C=N/NC(=O)c2cccc(S(=O)(=O)N3CCOCC3)c2)c(O)c1`, the Potency was 0.891 µM (active).
On the same count and under the same terms, in the case of `Cc1ccc(C)c(OCCCC(=O)Nc2nccs2)c1` it was “inactive”; in that of `COc1ccccc1N1CCN(Cc2ccc(O)c3ncccc23)CC1`, 0.891 µM (active).
With `Nc1nc(N)c2cc(Sc3ccc4ccccc4c3)ccc2n1`, the Potency was 10 µM (active).
`O=C(NCCc1cn2ccccc2n1)c1cc(COc2ccc3ncccc3c2)on1`: the Potency was 14.1 µM (active).
Regarding `COC1=CC(=O)C=C(OC)C1(O)CC(C)=O`, the Potency entry is “inactive”.
`CCn1c2ccccc2c2cc(NC(=O)COC(=O)c3cccc(S(=O)(=O)NC)c3)ccc21`: the Potency entry was “inactive”.
For the molecule `O=C(CSc1nnnn1-c1ccccc1)Nc1nsc(-c2ccccc2)n1`, the Potency result was “inactive”.
Regarding `N#CC1=C(N)N2C(=C(C#N)C1c1cccc(Br)c1)Nc1ccccc12` (stereo not given), the Potency is 3.55 µM (active).
Still for that read-out and setting: under `Oc1c(C(c2ccccn2)N2CCCCC2)cc(Cl)c2cccnc12` (stereo not given) stands “inactive”; under `Cc1ccc(NS(=O)(=O)c2ccc(NC(=O)C(C)Sc3ccc(Cl)cc3)cc2)c(C)c1` (stereo not given), 25.1 µM (active).
With `NC(=S)n1[nH]c(-c2ccc([N+](=O)[O-])cc2)c(N=Nc2cccc(Cl)c2)c1=O`, the Potency is 3.55 µM (active).
On to `CNc1ccccc1C(=O)OC(C)C(=O)Nc1ccc(Cl)cn1` (stereo not given), for which the activity change, negative = inhibition was 94.6% [at 11.4 µM].
In the case of `O=C(Nc1nc(-c2ccc(F)c(F)c2)cs1)Nc1ccc(F)cc1F`, the activity change, negative = inhibition is 6.09% [at 11.4 µM].
In the case of `CCN1CC2=C(OC(N)=C(C#N)C2c2cccs2)/C(=C\c2cccs2)C1` (stereo not given), the activity change, negative = inhibition is -3.4% [at 11.4 µM].
As to `Cn1c(SCC(=O)N/N=C/c2ccc([N+](=O)[O-])s2)nnc1-c1ccccc1`, the Potency was 22.4 µM (active).
Turning to `N#CC1=C(N)N2C(=C(C#N)C1c1ccc(Br)cc1)Nc1ccccc12` (stereo not given), the Potency was 0.631 µM (active).
Same read-out and setting: in the case of `Cc1ccc(NC(=O)CSc2ccc(Br)cc2)cc1S(=O)(=O)N1CCOCC1` it was 22.4 µM (active); in that of `CC(=O)Oc1c(Br)cc(N(C(C)=O)S(=O)(=O)c2ccccc2)c2ccccc12`, 15.8 µM (active).
Same read-out and setting: under `COc1ccc(NC(=S)N(CCCN2CCOCC2)Cc2cn(C)c3ccccc23)cc1` stands “inactive”.
As for `COc1ccc(C(=O)/C=C/c2cccc(OCc3ccccc3)c2)cc1CSCC(=O)O`, the activity change, negative = inhibition is -3.73% [at 11.4 µM].
With `Oc1ccc(C[C@@H]2CNCCN2CCc2cc(C(F)(F)F)cc(C(F)(F)F)c2)cc1`, the activity change, negative = inhibition was -21.2% [at 11.4 µM].
In the case of `Oc1c(C(Nc2cccc(C(F)(F)F)c2)c2ccncc2)ccc2cccnc12` (stereo not given), the Potency was 3.98 µM (active).
With `CCCNC(=O)c1ccc2c(=O)c(O)c(-c3cccc(Br)c3)[nH]c2c1`, the Potency was 20 µM (active).
Same read-out and setting: in the case of `CCCCc1ccc(NC(=O)N2CCN(c3cc(C)nc4ccccc34)CC2)c(C)c1` it was 12.6 µM (active).
For `O=C(NN=Cc1ccccc1O)c1cccc([N+](=O)[O-])c1`, the Potency is 3.98 µM (active).
Consider `NC(Cc1ccc(Cl)cc1)c1csc(Nc2nccc(C(F)(F)F)n2)n1` (stereo not given), for which the Potency result was “inactive”.
Regarding `CC(C)Nc1nc(-c2ccccn2)nc(-c2ccccc2)c1C#N`, the Potency entry is “inactive”.
Consider `NC(=O)c1c(NC(=O)c2ccc(S(=O)(=O)N3CCOCC3)cc2)sc2c1CCCCC2`, for which the activity change, negative = inhibition was -13.6% [at 11.4 µM].
With `Oc1[nH]c2ccc(Br)cc2c1N=NC(=S)N1CCOCC1`, the activity change, negative = inhibition is 43.7% [at 11.4 µM].
Take `Cc1nnc(SCC(N)=O)n1CC1CCCO1` (stereo not given): the Potency result was “inactive”.
Turning to `Cc1sc2ncnc(NCC(O)c3ccc([N+](=O)[O-])cc3)c2c1C` (stereo not given), the Potency is 5.62 µM (active).
As to `COc1ccccc1N1CCN(c2ccnc3cc(Cl)ccc23)CC1`, the Potency is 10 µM (active).
`Cc1ccc(C(C)C)c(OCc2ccc(C(=O)N/N=C/c3cccc(O)c3O)cc2)c1`: the Potency is 2.82 µM (active).
For `CC(C)(C)c1cc(C(=O)NNc2cc(C(F)(F)F)ccc2Cl)n(Cc2ccccc2)n1`, the Potency result was “inactive”.
Take `CCCCOc1ccc(NC2=NC3(CCCC3)N=C(N)N2)cc1`: the Potency result was “inactive”.
Regarding `CN(c1ccccc1)S(=O)(=O)c1ccc(C(=O)Nc2nnc(-c3ccc(F)cc3)o2)cc1`, the Potency was 10 µM (active).
As to `O=C(CN1C(=O)c2ccccc2S1(=O)=O)c1ccc(O)c(O)c1`, the Potency is 0.794 µM (active).
`O=C(c1ccc(CS(=O)Cc2ccccc2Cl)o1)N1CCN(c2cccc(Cl)c2)CC1` (stereo not given): the Potency is 20 µM (active).
Consider `CCOc1ccc(NCc2cccn2-c2nnc(N3CCC(C(=O)NCCCN4CC(C)CC(C)C4)CC3)s2)cc1` (stereo not given), for which the activity change, negative = inhibition is -19.5% [at 11.4 µM].
Turning to `C/C(=N\N=C(N)N)c1ccc(Cl)cc1Cl`, the Potency entry is “inactive”.
On to `Cc1ccc(C(=O)N/C(=C/c2ccc(-c3ccc([N+](=O)[O-])cc3)o2)C(=O)NCCCN(C)C)cc1`, for which the Potency entry is “inactive”.
Turning to `Clc1ccc2c(NCc3ccccc3)ccnc2c1`, the Potency is 8.91 µM (active).
`Cc1ccc(-n2c(-c3ccccc3)c[n+]3c2CCc2ccccc2-3)c(C)c1`: the Potency was 0.794 µM (active).
As for `c1ccc(COc2ncnc3c2ncn3CCCN2CCN(Cc3cccc4ccccc34)CC2)cc1`, the Potency is 14.1 µM (active).
With `CC1(C)Cc2c(c(-c3ccco3)nc3sc4c(NCCN5CCOCC5)ncnc4c23)CO1`, the Potency entry is “inactive”.
Regarding `O=C1C(SCCO)=C(SCCO)C(=O)c2ccccc21`, the Potency was 8.91 µM (active).
On the same count and under the same terms, under `COc1cccc2c1C1COC3C4CC(C(=O)O)C(C(C2)N13)N4C` (stereo not given) stands 12.6 µM (active); under `COc1cccc2c1C(CO)N1C(C#N)C3CC(C(=O)O)C(C1C2)N3C` (stereo not given), “inactive”.
Turning to `Oc1cccc(C(O)CNCc2ccc(-c3ccccc3)cc2)c1` (stereo not given), the Potency result is “inactive”.
With `Cc1cc(Cl)c(C(=O)Nc2cccc(C(F)(F)F)c2)c(C)n1`, the Potency is 17.8 µM (active).
